The source of these data is PubChem BioAssay (NCI).

About 83,000 compounds went through this panel and 20% of them were active in at least one assay; those are over-represented in the sample as a whole.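 How to read the values: 0–100, growth inhibition (40 = 60% inhibited); 0, no net growth; -100 to 0, cell death (-40 = 40% of starting cells died; -100 = all dead).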 Activity calls are given as the source filed them.

This experiment concerns PC-3 prostate. Put plainly: NCI-60 one-dose screen, 48 h (100 = growth as untreated, 0 = no growth, -100 = all killed). As to conditions: 10 µM unless noted. As for the experimental part: Growth inhibition of the PC-3 human tumor cell line is measured as a screen for anti-cancer activity. Cells are grown in 96 well plates and exposed to the test compound for 48 hours. Compounds are tested at a single concentration, which is 10^-5 M for most compounds. The reported endpoint is percent growth (GI% or GIPRCNT), where numbers from 0 - 100% represent growth inhibition, and numbers from -100% - 0 represent cell death. For example, a value of 40 represents 60% growth inhibition. A value of 0 means no net growth occurred over the course of the experiment. A value of -40 indicates 40% of cells at the beginning of the experiment died by the end of the experiment. A value of -100 means all cells are dead at the end of the experiment.
NCI-60 Human Tumor Cell Lines Screen was performed using the standard one-dose NCI protocol, which is described in more detail at https://dtp.cancer.gov/discovery_development/nci-60/default.htm.
Compounds with GIPRCNT values below 10 were considered active. Activity score was based on GIPRCNT using the following formula: […]
Score is 0 for GIPRCNT values of 100 or above, 50 for GIPRCNT values of 0, and 100 for GIPRCNT values of -100.
Regarding `O=C1[C@H]2Cc3c([nH]c4ccccc34)[C@@H](c3c(Cl)cccc3Cl)N2C(=O)CN1C1CCN(CC2CCCCC2)CC1`, the growth was 63.5% (inactive).
In the case of `COc1ccc(NCc2cn(-c3ccc(C(=O)O)cc3)nc2-c2cc(C(F)(F)F)cc(C(F)(F)F)c2)cc1`, the growth was 93% (inactive).
The result for `CS(=O)(=O)c1ncc(-c2ccccc2)cn1` reads 100% (inactive).
The result for `Cc1ccc(C2=NN(C)C(=O)C3(CCCC3)C2)cc1` reads 102% (inactive); that for `CC(=O)c1cc(C(=O)N2c3ccccc3Sc3ccccc32)n2ccc3ccccc3c12`, 37.6% (inactive); that for `Nc1ncc(-c2ccc3ncnc(Nc4cccc(Cl)c4F)c3c2)cn1`, 61% (inactive).
The result for `Cc1ccc(NC(=O)N[C@@H](Cc2cc(F)cc(F)c2)C(=O)NC2C(=O)N3C[C@H](O)C[C@H]3C(=O)N3CCCC[C@H]3C(=O)N[C@@H](CO)C(=O)N3C[C@H](C)C[C@H]3C(=O)O[C@H]2C)c(F)c1` (stereo not given in full) reads 20% (inactive).
With `NS(=O)(=O)c1ccc(-n2cc(CN3CCNCC3)nn2)cc1`, the growth is 102% (inactive).
Turning to `COc1ccc(/C=C/C(=O)c2cccc(NC(=O)CSc3nc4ccccc4c(=O)n3-c3ccccc3)c2)cc1OC`, the growth is 97% (inactive).
For `Cc1cccc2c3c(sc12)C(c1ccc(F)cc1)C(C#N)=C(/N=C/c1ccc(Cl)cc1)O3` (stereo not given) the value was 13.6% (inactive); for `CCOC(=O)c1c(Nc2ccccc2)nn2c(-c3ccccc3)ccnc12`, 92.8% (inactive).
As to `COc1ccc(C(=O)c2c(N)c(C#N)cn2-c2ccccc2OC)cc1`, the growth is 36.2% (inactive).
As for `CC1(COc2ccc3ncc(C#Cc4cncc(C(=O)Nc5cccc(C(F)(F)F)c5)c4)n3n2)COC1`, the growth was 95.5% (inactive).
The result for `NC(=O)c1c(NC(=O)c2ccccc2C(F)(F)F)sc2c1CCC(=O)C2` reads 17.5% (inactive); that for `O=C(CCC(=O)N1CCOCC1)OCCCCCCSc1ccc([N+](=O)[O-])c2nonc12`, 2.96% (active).
For the compound `Cc1ccc(-c2nnc(SCc3ccc(O)c4ncccc34)n2-c2ccccc2)cc1`, the growth was 5.96% (active).
For `CC(=O)N1N=C(c2cccc(-n3cccc3)c2)CC1c1cccc(F)c1` (stereo not given) the value was 84.9% (inactive); for `CCOC(=O)c1c(NC(=O)c2ccccc2C(F)(F)F)sc2c1CCC(=O)C2`, 14.6% (inactive).
For `NC(N)=Nc1ccc(Oc2cccc(NC(N)=Nc3ccc(Br)c(C(F)(F)F)c3)c2)cc1`, the growth is 4.3% (active).
Regarding `CC(Nc1c(C#N)cnc2ccc(-c3cnc(N)nc3)cc12)c1ccccc1` (stereo not given), the growth was 10.8% (inactive).
Regarding `O=C1C(c2ccccc2)=C(N2CCc3ccccc32)OC1(Cl)Cl`, the growth was 69.5% (inactive).
For the compound `O=C(CSc1nc2ccccc2c(=O)n1-c1ccccc1)Nc1cccc(C(=O)/C=C/c2ccccc2)c1`, the growth was 90.4% (inactive).
Take `CN1CCN(c2nc(-c3csc(-c4ccccc4)n3)cc3ccccc23)CC1`: the growth was 28.9% (inactive).
For `CC(=O)c1ccc(Nc2nc(SCC(C)C)nc(-c3ccccc3)c2C#N)cc1` the value was 104% (inactive).
Consider `C[C@@H](Nc1c(C#N)cnc2ccc(-c3cnc(Cl)c(NS(C)(=O)=O)c3)cc12)c1ccccc1`, for which the growth is 5.67% (active).
The result for `COc1ccccc1N1CCN(C2=CC(=O)C(C)=C(C)C2=O)CC1` reads 95.9% (inactive); that for `COc1cc2oc(-c3cccc(N)c3)cc(=O)c2c(OC)c1OC`, 98.7% (inactive).
For `CCc1cccc2c3c(sc12)C(c1ccc(Cl)cc1)C(C#N)=C(/N=C/c1ccc(Cl)cc1)O3` (stereo not given), the growth was 16.5% (inactive).
For `Cc1ccc(-c2cc3nc(C(Cl)Cl)nc(-c4cccs4)n3n2)cc1` the value was 66.5% (inactive); for `Oc1cccc2ccc(-c3nnc(SCc4ccc(O)c5ncccc45)o3)nc12`, 9.67% (active).
The result for `CCOC(=O)C(=O)CC(=O)N1C(=S)NC(=O)C1CC(C)C` (stereo not given) reads 103% (inactive); that for `COc1cc2nc(Cl)nc(Nc3cccc(C4=Nc5c(N)nc(N)nc5NC(c5ccc(Br)cc5)C4)c3)c2cc1OC` (stereo not given), 64.7% (inactive); that for `O=C(c1ccc(Cl)cc1)C1[C@H](c2ccc(Cl)cc2)[C@@H](c2ccccc2)NC12C(=O)Nc1ccccc12` (stereo not given in full), 29.1% (inactive).
For `COc1ccccc1NCc1cccn1Cc1ccc(F)cc1` the value was 97.3% (inactive).
As for `COc1cc(OC)c(S(N)(=O)=O)cc1C(=O)/C=C/c1ccc(Cl)cc1`, the growth was 28.2% (inactive).
As to `CCCCCc1ccc(S(=O)(=O)Nc2cccc(-c3csc(NC(=O)CN4CCN(CCO)CC4)n3)c2)cc1`, the growth is 64.1% (inactive).
Regarding `Cc1ccc(CSc2nc(-c3ccc(Cl)cc3)c(C#N)c(N3CCOCC3)n2)cc1`, the growth is 80.3% (inactive).
The result for `Nn1c(N/N=C/c2nc3ccccc3s2)n[nH]c1=S` reads 97.8% (inactive).
For `O=S(=O)(NCCCNc1nccc(-c2[nH]c(-c3ccccc3)nc2-c2ccc(Cl)c(O)c2)n1)c1ccc(Br)cc1` the value was 27.1% (inactive).
For `C#Cc1ccc(C(=O)NCc2ccc(/C=C/C(=O)c3nccn3C)cc2)cc1` the value was 30.7% (inactive).
